Most compounds without a hit are left out; they make up all but 8.1% or so of the library.
MCF10A rereplic – DNA re-replication induction in MCF 10a cells | MCF 10A DNA re-replication, Hoechst nuclear intensity, 48 h | Potency, µM (doses to about 46.1 µM), most hits filed as activators | actives 2.9% (n = 350,000); note: nearly all actives have a fitted effect of over 50% in size
SW480 rerep – induces DNA re-replication in SW480 colon adenocarcinoma cells | SW480 DNA re-replication, Hoechst DNA content imaging, 48 h | Potency, µM (highest dose often 46.1 µM), hits mostly activators | actives 1.8% (n = 340,000); note: nearly all actives have a fitted effect of over 55% in size
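SW480 cells exposed to compounds for 48 hr at 37 C, 5% CO2, then Hoechst-stained 40 min. Nuclear DNA content imaged by fluorescence scanning (405 nm excitation, 500-530 nm emission); re-replication scored as increased high-intensity nuclei.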
KB-V1 cytotox – kills drug-selected multidrug resistant KB-V1 cells | actives 3.4% (n = 400,000) | Potency, µM (titrated, usually from 46.1 µM), actives largely listed as cytotoxic | AID 1347076 | KB-V1 MDR cells viability, CellTiter-Glo, 72 h; note: nearly all actives have a fitted effect of over 60% in size
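In this primary screen, KB-V1 cells overexpressing P-gp are incubated with library compounds (lowest to highest concentration) for 72 h at 37 degrees C before a luminescent ATP viability read.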
KB-3-1 tox – KB-3-1 parental cell cytotoxicity; Potency, µM (titrated, usually from 46.1 µM), hits mostly cytotoxic; actives 1.4% (n = 400,000); KB-3-1 viability, CellTiter-Glo ATP luminescence, 72 h; note: nearly all actives have a fitted effect of over 60% in size
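Using CellTiter-Glo luminescence, growth of non-resistant KB-3-1 adenocarcinoma cells is assessed 72 h after pin-tool compound addition at 37 °C. Normalized responses across the concentration series yield fitted curves.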
ELG1 DNA repair – blocks ELG1-dependent DNA repair in HEK293T cells; actives 2.3% (n = 330,000); HEK293T ELG1-luciferase reporter, luminescence, 16 h; DNA damage induced by 5-fluorouridine; Potency, µM (highest dose often 46.1 µM), usual class: inhibitors; note: nearly all actives have a fitted effect of over 55% in size
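Step one: seed 2,000 cells per well. Step two: pin-transfer compound or DMSO alongside 5-fluorouridine. Step three: incubate 16 hr, 37 °C, 5% CO2. Step four: add ONE-Glo, wait 30 min, read luminescence.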
Each line names hits and unclear results; the compound was inactive in the other large screens. Calls come from the whole dose curve; as a rule, active = well fitted curve in the direction sought with a large enough effect; inconclusive = small, poorly fitted or top-dose-only effect, or another doubt; inactive = no such curve, though single readings can be large; an effect the other way counts as inactive or inconclusive.

CC(C)CN(CC(C)C)C(=O)Cc1coc2ccc3ccccc3c12	MCF10A rereplic inconclusive, KB-V1 cytotox 23µM, KB-3-1 tox inconclusive (no result: ELG1 DNA repair)
COc1ccc(N=Nc2nc(-c3ccccc3)c(-c3ccccc3)[nH]2)cc1	KB-V1 cytotox inconclusive, KB-3-1 tox inconclusive, ELG1 DNA repair inconclusive
Cc1ccc(OCCNS(=O)(=O)c2ccc(N3CCCC3=O)cc2)cc1C	SW480 rerep inconclusive, KB-V1 cytotox 16µM, KB-3-1 tox inconclusive, ELG1 DNA repair inconclusive
Cc1csc(NC(=O)Cc2nn(C)c(=O)c3ccccc23)n1	KB-V1 cytotox 16.4µM, KB-3-1 tox inconclusive, ELG1 DNA repair inconclusive
NC(=O)c1ccc(NC(=O)COC(=O)CCN2C(=O)c3ccccc3C2=O)cc1	none
OC(CNCc1ccncc1)c1ccccc1 (configuration not stated)	none
COc1ccc(N(C(=O)c2cnccn2)C(C(=O)NC2CCCCC2)c2ccc(Cl)cc2)cc1 (configuration not stated)	none (no result: ELG1 DNA repair)
COC(=O)c1[nH]c2c(c1C)C(=O)CC(c1ccc(OC)c(OC)c1)C2 (configuration not stated)	ELG1 DNA repair inconclusive
CC1(C)[C@@H](O)CC[C@]2(C)C3C(O)C=C4[C@H]5C[C@@](C)(CO)CC[C@]5(C)CC[C@]4(C)[C@]3(C)CC[C@@H]12 (some centres not stated)	MCF10A rereplic 13µM
CC1CN(C(=O)COc2ccc3c(-c4ccccc4)cc(=O)oc3c2)CC(C)O1 (configuration not stated)	none
CCN(CCCNC(=O)CCc1nc(-c2ccc(OC)cc2)no1)c1cccc(C)c1	ELG1 DNA repair 18µM
CCNC(=O)c1cc2c(=O)n3cccc(C)c3nc2n(Cc2ccc(C)cc2)c1=N	MCF10A rereplic inconclusive, SW480 rerep 2.1µM, KB-V1 cytotox inconclusive, KB-3-1 tox inconclusive
Cc1ccccc1NC(=O)c1cc(C(=O)c2cc(Cl)ccc2O)cn(-c2ccccc2C)c1=O	KB-V1 cytotox 9.2µM, ELG1 DNA repair 21µM (no result: SW480 rerep)
COCCNC(=O)CSc1nc2cc(OC)c(OC)cc2c(=O)n1Cc1ccc(OC)cc1	KB-V1 cytotox 2.59µM, ELG1 DNA repair inconclusive
CC1(C)CC(=O)C=C(NC2=CC3OC(c4ccccc4)OCC3OC2=O)C1 (configuration not stated)	MCF10A rereplic inconclusive, SW480 rerep inconclusive, ELG1 DNA repair 13µM
COc1ccc(NC(=O)C2CCN(c3nc(-c4ccc(OC)cc4)no3)CC2)cc1	none
COc1ccc(-c2cc(C(=O)Nc3sc4c(c3C#N)CCCC4)no2)cc1OC	none (no result: MCF10A rereplic, SW480 rerep, ELG1 DNA repair)
CO[C@H]1OC2O[C@@]3(C)CC[C@H]4[C@H](C)CC[C@@H]([C@H]1C)[C@@]24OO3 (some centres not stated)	SW480 rerep inconclusive (no result: KB-V1 cytotox, KB-3-1 tox, ELG1 DNA repair)
CCOC(=S)SCC(=O)Nc1nc(-c2ccc(Br)cc2)cs1	MCF10A rereplic 8.2µM, SW480 rerep inconclusive, KB-V1 cytotox 5.8µM, KB-3-1 tox 5.2µM, ELG1 DNA repair inconclusive
Cc1ccc(COC(=O)c2[nH]c3c(c2C)C(=O)CC(c2ccc(Cl)cc2)C3)cc1 (configuration not stated)	KB-V1 cytotox inconclusive (no result: MCF10A rereplic, SW480 rerep, ELG1 DNA repair)
Cc1ccc(S(=O)(=O)N2CCC(C(=O)OC(C)C(=O)N3CCOCC3)CC2)cc1 (configuration not stated)	ELG1 DNA repair inconclusive
CC(=O)N1c2ccccc2N(Cc2ccc(C)cc2C)C(=O)C1(C)C	MCF10A rereplic 12µM, SW480 rerep 18µM, KB-V1 cytotox inconclusive, KB-3-1 tox 4.1µM
Cc1ccc(N=C2CCCCCN2C)c(C#N)c1	ELG1 DNA repair inconclusive
CN(CCc1ccccc1)C(=O)c1cccc(NC(=O)Cc2cccc(NC(=O)C3CCCN(C(=O)C4CCCC4)C3)c2)c1 (configuration not stated)	none (no result: ELG1 DNA repair)
CCOC(=O)N1CCN(Cc2nc(-c3ccc(OC)cc3)no2)CC1	KB-V1 cytotox 8.2µM (no result: ELG1 DNA repair)
CCCCCc1nnc(N)s1	none
CCOC(=O)N1CCN(S(=O)(=O)c2ccc(C)cc2)C1c1ccccc1 (configuration not stated)	KB-V1 cytotox inconclusive, ELG1 DNA repair 26µM
O=C(NCc1ccccc1)C(c1cccs1)N(Cc1cccs1)C(=O)c1cnccn1 (configuration not stated)	MCF10A rereplic inconclusive, KB-V1 cytotox 2.6µM, ELG1 DNA repair inconclusive
CCOc1ccccc1NC(=O)CCCc1nc2ccccc2c(=O)[nH]1	KB-V1 cytotox 18.4µM
CC1C(=O)N(Cc2cn(CCC3OCCCO3)nn2)CCS(=O)(=O)N1Cc1ccc(-c2cccc(CO)c2)cc1 (configuration not stated)	none (no result: MCF10A rereplic, SW480 rerep, ELG1 DNA repair)
O=C(COC(=O)c1cccc(F)c1)Nc1ccc2c(c1)OCCO2	ELG1 DNA repair inconclusive
COc1ccc(C(=O)NNC(=S)NC(=O)c2ccc(OC)cc2)cc1	MCF10A rereplic inconclusive, KB-3-1 tox inconclusive
COc1ccc(OCCCC(=O)Nc2ccc(OC)c(S(=O)(=O)N3CCOCC3)c2)cc1	ELG1 DNA repair inconclusive
O=S1(=O)CC(N2CCCCC2)CN1Cc1cn(Cc2ccc(Cl)cc2)nn1 (configuration not stated)	none (no result: MCF10A rereplic, SW480 rerep, ELG1 DNA repair)
COC(=O)[C@]12CCCCC=C1N(Cc1ccc(Cl)cc1Cl)C(=O)[C@H](CC(=O)NCCC(C)C)C2	KB-3-1 tox inconclusive (no result: MCF10A rereplic, SW480 rerep, ELG1 DNA repair)
CC(=NN=C(C)c1ccc(O)cc1)c1ccc(O)cc1	KB-3-1 tox inconclusive (no result: ELG1 DNA repair)
CCOC(=O)/C=c1\s/c(=C\c2ccc3cc(OC)ccc3c2)c(=O)n1CC(=O)NCC1CCCO1 (configuration not stated)	MCF10A rereplic 12µM, KB-V1 cytotox 18µM, KB-3-1 tox 21µM
c1csc(C2=Nn3c(nnc3-c3ccncc3)SC2)c1	SW480 rerep inconclusive, ELG1 DNA repair 1.12µM
Cc1ccc(-c2nc(NCCCO)c3ccccc3n2)cc1	KB-V1 cytotox inconclusive, ELG1 DNA repair inconclusive
Cc1ccc(NC(=O)c2ccco2)c(NC(=O)COc2ccccc2)c1	none
COc1cccc(NC(=O)CN(C)C(=O)COc2ccc3ccccc3c2)c1	KB-V1 cytotox 15µM
CC(=O)Nc1ccc(NC(=O)CSc2nc3ccccc3o2)cc1	ELG1 DNA repair inconclusive
CCOC(=O)[C@H]1[C@H]2COc3ccccc3[C@@H]2N2C(=O)c3c(C)cc(C)cc3NC(=O)[C@@]12C	none
CCN(CC)c1nc2c(c(=O)[nH]c(=O)n2C)n1CCCc1ccccc1	MCF10A rereplic inconclusive, KB-V1 cytotox inconclusive
CCOc1ccccc1N1CCN(C(=O)c2ccc(Cl)c(S(=O)(=O)N3CCCCC3)c2)CC1	MCF10A rereplic inconclusive, KB-V1 cytotox 7.31µM, ELG1 DNA repair 23.1µM
CC1CCCC(NC(=O)COC(=O)[C@@H](NC(=O)c2ccccc2Cl)C(C)C)C1C (some centres not stated)	none
CC1(C(=O)Nc2cccc3ccccc23)CCN1C(=O)Cc1ccccc1Cl (configuration not stated)	none (no result: MCF10A rereplic, SW480 rerep, ELG1 DNA repair)
Clc1cccc(N2CCN(CCNc3nc4ccccc4n4cnnc34)CC2)c1	ELG1 DNA repair 21µM
c1ccc(C[n+]2csc3ccccc32)cc1	MCF10A rereplic 23µM, SW480 rerep inconclusive
